# Reference: the supplement of paper PMC10849652
# Targets with a hit are over-represented here; the source holds about 8,800 in all. About 0.5% of all pairs of compound and target were hits. Unmarked numbers belong to inactive results.
# What was measured:
# Experiment in all cases: log2 fold change, soluble protein after heating vs DMSO (PISA); higher = thermal stabilisation; K562 lysate, 10 uM; active = over 0.2 and 3.5 SD of the protein, either way, in both replicates (recomputed)
# erlotinib = compound: C#Cc1cccc(Nc2ncnc3cc(OCCOC)c(OCCOC)cc23)c1 [erlotinib]
# How it was run: (§1)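 K562 pellets were dounce-homogenised in PBS pH 7.4 with 1 mM MgCl2, and the crude extract at 1 mg/mL protein was treated with 10 μM compound for 30 min. Aliquots were heated for 3 min across 48°C-58°C, pooled, and brought to 0.5% NP-40 at 4°C; soluble protein was the supernatant after 21,000xg for 90 min. Soluble protein was quantified by TMTpro 16plex LC-MS/MS with channel sums equalised, and reported as log2 fold change in thermal stability against DMSO controls, with values from duplicates.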
# [1] = compound: C/C(=N\NC(=O)C1=CC(=CC=C1)S(=O)(=O)N2CCOCC2)/C3=C(C=CC(=C3)Cl)O
# How it was run: as §1
# [2] = compound: C1=CC(=CC=C1C2=NC3=C(N2)C=C(C=C3)C(=O)N)OC4=CC=C(C=C4)Cl
# How it was run: as §1
# [3] = compound: C1=CC2=C(C=CC(=C2)/C=C\3/C(=O)NC(=NCC4=CC=CS4)S3)N=C1
# How it was run: as §1
# [4] = compound: C1=CC2=NC=CN=C2C=C1/C=C/3\C(=O)NC(=O)S3
# How it was run: as §1
# [5] = compound: C1=CC=C(C=C1)C2=NC(=C(N2)C3=CC=NC=C3)C4=CC(=C(C=C4)Cl)O
# How it was run: as §1
# [6] = compound: C1=CC=C2C(=C1)C3=NNC4=CC=CC(=C43)C2=O
# How it was run: as §1
# [7] = compound: C1CCN(C1)C(=O)NC2=CC=CC(=C2)NC3=NC=C(C(=N3)NCCC4=CN=CN4)Br
# How it was run: as §1
# [8] = compound: C1CN(CCC1(CC2=CC=C(C=C2)Cl)N)C3=NC=NC4=C3C=CN4
# How it was run: as §1
# IRAK-1-4 Inhibitor I = compound: C1COCCN1CCN2C3=CC=CC=C3N=C2NC(=O)C4=CC(=CC=C4)[N+](=O)[O-] [IRAK-1-4 Inhibitor I]
# How it was run: as §1
# ibrutinib = compound: C=CC(=O)N1CCC[C@@H](n2nc(-c3ccc(Oc4ccccc4)cc3)c3c(N)ncnc32)C1 [ibrutinib]
# How it was run: as §1
# [9] = compound: CC(=O)c1cnc2ccc(-c3cc(Cl)c(O)c(Cl)c3)nc2c1N[C@H]1CC[C@H](CN(C)C)CC1
# How it was run: as §1
# ralimetinib = compound: CC(C)(C)Cn1c(N)nc2ccc(-c3[nH]c(C(C)(C)C)nc3-c3ccc(F)cc3)nc21 [ralimetinib]
# How it was run: as §1
# [10] = compound: CC(C)(O)CC(=O)NCCn1ccc2ncnc(Nc3ccc(Oc4cccc(C(F)(F)F)c4)c(Cl)c3)c21
# How it was run: as §1
# [11] = compound: CC(C)C1=C2N=C(C=C(N2N=C1)NCC3=CC=CC=C3)NCCCCCCN
# How it was run: as §1
# [12] = compound: CC1=C(C(CC(=O)N1)C2=CC=C(C=C2)C(F)(F)F)C(=O)NC3=C(C=C4C(=C3)C=NN4)F
# How it was run: as §1
# [13] = compound: CC1=C(C2=C(C=C1)C(=O)C3=CC=CC=C3N2CCCN)C
# How it was run: as §1
# [14] = compound: CC1=C(C=C(C=C1)NC(=O)C2=CC(=CC=C2)C(C)(C)C#N)NC3=CC4=C(C=C3)N=CN(C4=O)C
# How it was run: as §1
# [15] = compound: CC1=C(C=C(C=C1)NC(=O)C2=CC(=CC=C2)N(C)C)NC(=O)C3=CC=C(C=C3)O
# How it was run: as §1
# [16] = compound: CC1=CC=C(C=C1)SC2=C3C=C(SC3=CN=C2)C(=O)N
# How it was run: as §1
# Sequence of UniProt P50552 (P50552 whole entry, looked up): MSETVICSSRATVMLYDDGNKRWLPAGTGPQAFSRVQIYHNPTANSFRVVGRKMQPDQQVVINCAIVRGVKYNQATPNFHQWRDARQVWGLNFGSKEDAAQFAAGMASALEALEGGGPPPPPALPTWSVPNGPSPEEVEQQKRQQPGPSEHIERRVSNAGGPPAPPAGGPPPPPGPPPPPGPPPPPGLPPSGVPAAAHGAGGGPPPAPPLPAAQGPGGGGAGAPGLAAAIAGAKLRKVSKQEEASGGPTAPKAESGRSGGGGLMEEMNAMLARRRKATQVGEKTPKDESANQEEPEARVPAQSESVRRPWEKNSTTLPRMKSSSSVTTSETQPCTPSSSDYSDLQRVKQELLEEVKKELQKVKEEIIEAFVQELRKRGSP
# Sequence of UniProt O15014 (O15014 whole entry, looked up): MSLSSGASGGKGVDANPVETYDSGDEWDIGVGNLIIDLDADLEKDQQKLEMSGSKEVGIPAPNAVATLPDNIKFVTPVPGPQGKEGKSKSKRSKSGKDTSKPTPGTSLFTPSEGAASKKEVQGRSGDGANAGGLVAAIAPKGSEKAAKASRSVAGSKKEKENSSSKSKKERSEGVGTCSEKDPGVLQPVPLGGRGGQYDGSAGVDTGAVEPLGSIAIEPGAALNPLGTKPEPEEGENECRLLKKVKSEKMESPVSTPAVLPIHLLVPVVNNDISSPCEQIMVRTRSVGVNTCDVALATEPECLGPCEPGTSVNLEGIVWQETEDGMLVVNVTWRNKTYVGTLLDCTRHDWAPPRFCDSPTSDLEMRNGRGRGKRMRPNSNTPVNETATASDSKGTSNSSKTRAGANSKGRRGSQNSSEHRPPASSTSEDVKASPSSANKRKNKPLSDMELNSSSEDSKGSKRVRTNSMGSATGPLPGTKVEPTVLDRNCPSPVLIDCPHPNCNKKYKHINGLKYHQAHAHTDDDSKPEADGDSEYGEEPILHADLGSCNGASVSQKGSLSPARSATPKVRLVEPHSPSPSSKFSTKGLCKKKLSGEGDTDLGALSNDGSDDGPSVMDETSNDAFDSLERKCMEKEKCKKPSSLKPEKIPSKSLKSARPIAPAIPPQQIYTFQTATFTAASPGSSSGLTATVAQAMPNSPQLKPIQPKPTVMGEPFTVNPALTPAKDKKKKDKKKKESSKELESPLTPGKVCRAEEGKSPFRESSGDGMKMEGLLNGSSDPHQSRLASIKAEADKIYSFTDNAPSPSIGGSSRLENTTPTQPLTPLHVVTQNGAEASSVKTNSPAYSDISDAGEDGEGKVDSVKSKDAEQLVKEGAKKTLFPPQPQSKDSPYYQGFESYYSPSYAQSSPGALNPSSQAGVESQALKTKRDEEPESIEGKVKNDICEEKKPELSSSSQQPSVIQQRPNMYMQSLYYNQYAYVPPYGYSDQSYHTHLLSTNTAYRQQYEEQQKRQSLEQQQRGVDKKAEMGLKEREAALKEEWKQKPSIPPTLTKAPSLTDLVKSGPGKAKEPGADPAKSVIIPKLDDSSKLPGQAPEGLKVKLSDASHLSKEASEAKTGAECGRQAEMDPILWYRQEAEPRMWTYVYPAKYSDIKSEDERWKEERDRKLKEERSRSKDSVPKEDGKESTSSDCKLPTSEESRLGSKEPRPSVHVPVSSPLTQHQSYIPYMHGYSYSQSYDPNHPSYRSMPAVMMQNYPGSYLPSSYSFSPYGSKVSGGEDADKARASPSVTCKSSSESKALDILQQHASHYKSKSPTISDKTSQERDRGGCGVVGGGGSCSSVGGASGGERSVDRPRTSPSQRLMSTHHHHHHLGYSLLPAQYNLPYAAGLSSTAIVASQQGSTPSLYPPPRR
# Sequence of UniProt Q96NC0 (Q96NC0 whole entry, looked up): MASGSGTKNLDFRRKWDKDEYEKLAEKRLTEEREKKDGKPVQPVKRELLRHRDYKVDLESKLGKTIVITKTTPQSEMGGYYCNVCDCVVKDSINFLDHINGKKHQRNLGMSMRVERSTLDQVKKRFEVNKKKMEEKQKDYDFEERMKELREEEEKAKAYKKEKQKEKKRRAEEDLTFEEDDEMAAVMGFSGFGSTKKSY
# Sequence of UniProt Q9BQA1 (Q9BQA1 whole entry, looked up): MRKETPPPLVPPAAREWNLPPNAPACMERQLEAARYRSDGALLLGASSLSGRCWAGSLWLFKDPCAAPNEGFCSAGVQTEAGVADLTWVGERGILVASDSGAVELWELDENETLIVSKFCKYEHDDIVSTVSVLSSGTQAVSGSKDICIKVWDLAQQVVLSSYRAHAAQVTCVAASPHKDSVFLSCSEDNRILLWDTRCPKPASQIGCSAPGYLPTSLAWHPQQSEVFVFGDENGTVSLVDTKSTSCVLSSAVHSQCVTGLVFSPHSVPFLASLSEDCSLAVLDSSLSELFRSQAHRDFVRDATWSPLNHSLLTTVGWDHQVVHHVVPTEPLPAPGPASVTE
# Sequence of UniProt Q9Y4P8 (Q9Y4P8 whole entry, looked up): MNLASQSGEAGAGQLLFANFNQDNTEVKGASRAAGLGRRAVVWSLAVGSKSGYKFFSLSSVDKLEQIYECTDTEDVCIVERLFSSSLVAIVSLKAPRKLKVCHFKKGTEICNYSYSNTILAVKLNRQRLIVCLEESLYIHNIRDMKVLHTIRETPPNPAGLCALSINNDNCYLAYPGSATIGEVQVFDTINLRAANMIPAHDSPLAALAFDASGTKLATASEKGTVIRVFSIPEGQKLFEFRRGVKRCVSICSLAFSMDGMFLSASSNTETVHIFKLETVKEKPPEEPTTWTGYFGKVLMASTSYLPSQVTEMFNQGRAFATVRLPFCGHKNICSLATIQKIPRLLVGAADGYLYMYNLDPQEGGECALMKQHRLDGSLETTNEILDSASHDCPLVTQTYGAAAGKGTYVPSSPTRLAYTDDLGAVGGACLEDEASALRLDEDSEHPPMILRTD
# Sequence of UniProt O14980 (O14980 whole entry, looked up): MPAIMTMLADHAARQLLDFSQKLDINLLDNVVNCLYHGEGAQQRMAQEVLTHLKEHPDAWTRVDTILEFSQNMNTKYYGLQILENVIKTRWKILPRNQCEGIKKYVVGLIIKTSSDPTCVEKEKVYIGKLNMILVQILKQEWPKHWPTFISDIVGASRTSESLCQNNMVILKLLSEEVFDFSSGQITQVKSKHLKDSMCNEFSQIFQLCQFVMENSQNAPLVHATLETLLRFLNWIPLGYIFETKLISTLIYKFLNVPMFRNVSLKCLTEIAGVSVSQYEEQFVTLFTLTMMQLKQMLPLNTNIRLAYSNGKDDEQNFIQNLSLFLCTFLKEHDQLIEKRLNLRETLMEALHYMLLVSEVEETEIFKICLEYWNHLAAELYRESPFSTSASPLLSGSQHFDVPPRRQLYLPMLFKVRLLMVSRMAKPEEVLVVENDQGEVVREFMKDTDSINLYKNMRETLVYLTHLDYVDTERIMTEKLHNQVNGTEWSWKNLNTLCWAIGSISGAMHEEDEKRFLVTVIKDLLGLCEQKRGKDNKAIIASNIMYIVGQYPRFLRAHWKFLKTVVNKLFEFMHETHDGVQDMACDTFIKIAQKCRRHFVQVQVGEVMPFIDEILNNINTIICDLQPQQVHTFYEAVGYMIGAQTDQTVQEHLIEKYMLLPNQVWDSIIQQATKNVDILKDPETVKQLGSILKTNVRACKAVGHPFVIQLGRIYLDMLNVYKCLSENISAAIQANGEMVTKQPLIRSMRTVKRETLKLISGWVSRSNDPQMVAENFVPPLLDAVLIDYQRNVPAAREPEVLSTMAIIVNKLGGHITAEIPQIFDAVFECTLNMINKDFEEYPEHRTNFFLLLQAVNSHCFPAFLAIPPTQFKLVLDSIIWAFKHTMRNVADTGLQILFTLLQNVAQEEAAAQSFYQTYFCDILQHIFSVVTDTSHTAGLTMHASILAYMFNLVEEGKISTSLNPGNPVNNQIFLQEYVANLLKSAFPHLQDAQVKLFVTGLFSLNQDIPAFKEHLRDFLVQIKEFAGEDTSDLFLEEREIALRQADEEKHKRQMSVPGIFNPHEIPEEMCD
# Sequence of UniProt Q9BTA9 (Q9BTA9 whole entry, looked up): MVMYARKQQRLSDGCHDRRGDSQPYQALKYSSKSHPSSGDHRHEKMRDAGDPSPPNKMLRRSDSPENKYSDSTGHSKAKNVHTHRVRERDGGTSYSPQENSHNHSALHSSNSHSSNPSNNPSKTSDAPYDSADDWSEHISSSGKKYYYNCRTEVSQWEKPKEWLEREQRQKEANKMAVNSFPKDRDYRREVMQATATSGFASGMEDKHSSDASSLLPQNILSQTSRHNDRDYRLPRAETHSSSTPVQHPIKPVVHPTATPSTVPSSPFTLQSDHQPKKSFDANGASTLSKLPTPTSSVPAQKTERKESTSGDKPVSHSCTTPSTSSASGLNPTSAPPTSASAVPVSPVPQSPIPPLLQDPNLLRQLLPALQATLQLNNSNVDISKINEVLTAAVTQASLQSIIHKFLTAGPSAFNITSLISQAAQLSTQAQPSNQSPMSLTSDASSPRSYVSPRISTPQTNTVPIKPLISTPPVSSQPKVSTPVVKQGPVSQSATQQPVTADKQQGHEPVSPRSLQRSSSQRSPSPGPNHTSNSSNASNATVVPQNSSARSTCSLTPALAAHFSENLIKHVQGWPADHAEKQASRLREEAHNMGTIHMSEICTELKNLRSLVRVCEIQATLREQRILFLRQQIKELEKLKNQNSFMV
# Sequence of UniProt Q9BZI7 (Q9BZI7 whole entry, looked up): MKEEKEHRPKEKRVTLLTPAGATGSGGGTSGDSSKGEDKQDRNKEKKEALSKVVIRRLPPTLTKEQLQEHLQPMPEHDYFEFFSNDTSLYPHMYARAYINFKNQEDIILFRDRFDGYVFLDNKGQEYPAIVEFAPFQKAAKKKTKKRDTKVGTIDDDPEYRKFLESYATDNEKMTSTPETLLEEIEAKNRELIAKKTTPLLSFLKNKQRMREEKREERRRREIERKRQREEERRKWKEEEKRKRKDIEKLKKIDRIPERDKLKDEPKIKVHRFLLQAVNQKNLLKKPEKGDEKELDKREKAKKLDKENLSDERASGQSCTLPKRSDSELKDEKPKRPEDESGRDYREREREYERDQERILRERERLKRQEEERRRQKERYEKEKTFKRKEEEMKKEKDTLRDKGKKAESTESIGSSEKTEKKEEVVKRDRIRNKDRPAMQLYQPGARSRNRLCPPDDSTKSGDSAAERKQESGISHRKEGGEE
Target,log2 fold change (erlotinib),log2 fold change [1],log2 fold change [2],log2 fold change [3],log2 fold change [4],log2 fold change [5],log2 fold change [6],log2 fold change [7],log2 fold change [8],log2 fold change (IRAK-1-4 Inhibitor I),log2 fold change (ibrutinib),log2 fold change [9],log2 fold change (ralimetinib),log2 fold change [10],log2 fold change [11],log2 fold change [12],log2 fold change [13],log2 fold change [14],log2 fold change [15],log2 fold change [16]
ZNF609 (UniProt O15014),-0.035,-0.013,0.028,-0.029,-0.053,-0.023,-0.109,-0.008,0.026,-0.005,0.005,-0.025,0.01,-0.034,-0.001,0.01,-0.045,-0.082,0.013,-0.058
XPOT (UniProt O43592),0.017,-0.013,-0.041,-0.003,0.032,-0.011,-0.021,-0.004,0.025,0.016,-0.012,0.009,0.006,-0.038,-0.014,0,0.013,0.016,0.007,0.018
VPS13C (UniProt Q709C8),-0.007,-0.003,0.038,0.008,0.017,-0.013,-0.021,0.042,-0.012,0.004,-0.011,0.005,0.02,0.006,-0.001,0.251 (active),-0.066,0.041,-0.007,-0.053
WAC (UniProt Q9BTA9),0.027,0.004,0.027,0.092,-0.064,0.008,-0.076,0.051,0.015,-0.006,-0.062,-0.008,-0.012,-0.054,-0.009,0.046,0.034,-0.016,0.022,0.004
XPO1 (UniProt O14980),0.021,0.025,-0.015,0.017,0.026,-0.031,-0.045,-0.005,0.033,0.016,-0.01,0.008,0.029,-0.037,-0.01,-0.007,0.035,-0.004,0.02,0.019
ZMAT2 (UniProt Q96NC0),0.025,-0.037,0.025,-0.023,-0.026,0.023,0.055,-0.007,-0.048,0.066,0.009,-0.016,-0.011,0.013,0.035,-0.004,-0.021,0.032,-0.028,-0.022
USP34 (UniProt Q70CQ2),0.043,0.018,-0.039,0.029,-0.008,0.012,-0.002,0.003,0.003,-0.001,0.002,0.006,0.011,-0.027,0.001,-0.001,-0.032,0.014,0.026,0
WEE1 (UniProt P30291),0.079,-0.014,-0.091,-0.051,0.019,0.01,-0.006,-0.07,0.021,0.056,-0.028,0.139,-0.017,-0.062,-0.031,-0.032,-0.012,0.023,-0.105,-0.038
USP8 (UniProt P40818),-0.011,-0.034,0.026,-0.004,-0.034,0.014,-0.028,-0.014,0.006,-0.019,0.048,-0.009,0,-0.014,0.015,0.004,-0.007,-0.001,0.018,0.009
USP16 (UniProt Q9Y5T5),-0.002,-0.01,-0.01,-0.002,0.011,0.036,-0.016,-0.028,-0.005,-0.033,-0.027,-0.035,-0.001,0.011,0.017,0,-0.06,-0.027,-0.012,0.019
WIPI2 (UniProt Q9Y4P8),-0.006,-0.042,-0.009,0.064,-0.037,-0.003,0.035,-0.054,-0.047,0.021,0.047,0.019,0.026,0.018,0.022,0.042,-0.018,0.006,-0.013,-0.003
UPF3B (UniProt Q9BZI7),-0.026,-0.109,0.042,0.02,-0.005,0.017,-0.014,-0.018,-0.008,0.008,-0.011,0.024,0.007,-0.006,-0.021,0.018,-0.04,0.008,-0.001,-0.003
VAV3 isoform 4 (UniProt Q9UKW4),0.035,1.07,-0.029,-0.144,0.117,0.012,-0.133,0.148,-0.08,-0.017,0.068,-0.109,-0.049,-0.013,-0.028,-0.013,0.085,-0.03,-0.026,0.058
VASP (UniProt P50552),0.001,-0.028,0.017,-0.006,-0.035,-0.003,-0.02,-0.006,0.035,0.014,-0.002,0.002,-0.003,-0.018,-0.009,-0.007,0.038,0.014,-0.014,0.01
WDR91 (UniProt A4D1P6),0.02,0.04,-0.019,0.038,-0.034,0.002,0.019,-0.011,-0.007,-0.013,0.05,0.011,0.026,-0.002,-0.026,-0.013,-0.009,-0.046,0.043,0.002
WDR77 (UniProt Q9BQA1),-0.008,-0.073,-0.018,0.025,-0.021,-0.009,0.011,0.004,0.014,0.002,0.016,0.022,0.031,0.024,-0.012,-0.022,-0.004,0.007,-0.01,0.032
